Records with an inconclusive call do not appear. Active and inactive are the calls of the source. Unless noted, the call rests on the fitted dose curve; in most records, active means well fitted curve in the direction sought with a large enough effect in the repeat runs; inconclusive means weak or mixed curves; inactive means no such curve, though single readings can be large; an effect the other way counts as inactive or inconclusive.
Assays:
[1] = target: Luciferin 4-monooxygenase (Photinus pyralis) (UniProt P08659); assay: qHTS assay to identify small molecule inhibitors of firefly luciferase (AID 1224835); further: on the % scale 0 is the no-effect control and ±100 the full control effect; nearly all actives have a fitted effect of over 25% in size
Procedure, shortened: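 Quantitative HTS format; KM concentrations of both substrates. Purified P. pyralis FLuc activity quantified from luminescence images.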

[2] = qHTS assay to identify small molecule agonists of the constitutive androstane receptor (CAR) signaling pathway - cell viability counter screen (AID 1224836); further: on the % scale 0 is the no-effect control and ±100 the full control effect; nearly all actives have a fitted effect of over 45% in size
Procedure, shortened: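 Multiplexed viability check: HepG2-CYP2B6-hCAR cells, 15-point compound dosing, 0.75 uM PK11195 final, 23 h at 37 C, CellTiter-Fluor fluorescence.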

[3] = qHTS assay to identify small molecule antagonists of the constitutive androstane receptor (CAR) signaling pathway - cell viability counter screen (AID 1224837); further: on the % scale 0 is the no-effect control and ±100 the full control effect; nearly all actives have a fitted effect of over 45% in size
Procedure, shortened: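 Counter screen run in HepG2-CYP2B6-hCAR cells: 4 hr settle, compound titration (15 concentrations) with 50 nM CITCO, 23 hr at 37 C/5% CO2, CellTiter-Fluor fluorescence.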

[4] = target: Nuclear receptor subfamily 1 group I member 3 (Homo sapiens) (UniProt Q14994); assay: qHTS assay to identify small molecule antagonists of the constitutive androstane receptor (CAR) signaling pathway (AID 1224838);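 further: HepG2 cells stably expressing hCAR with CYP2B6 luciferase reporter stimulated by CITCO; on the % scale 0 is the no-effect control and ±100 the full control effect; nearly all actives have a fitted effect of over 40% in size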
Procedure, shortened: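 Cell line: HepG2 double-stable for hCAR and CYP2B6-2.2kb reporter. Agonist: CITCO, 50 nM final. Compounds: 15 concentrations, 24 h, 37 C. Detection: ONE-Glo luminescence.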

[5] = target: Nuclear receptor subfamily 1 group I member 3 (Homo sapiens) (UniProt Q14994); assay: qHTS assay to identify small molecule agonists of the constitutive androstane receptor (CAR) signaling pathway (AID 1224839); further: nearly all actives have a fitted effect of over 15% in size; further: potency means the concentration at half of the fitted maximal effect;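 on activation: HepG2 cells stably carrying human CAR and a CYP2B6 luciferase reporter; on the % scale 0 is the no-effect control and ±100 the full control effect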
Procedure, shortened: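 Using human hepatoma HepG2 cells engineered with hCAR and a CYP2B6-2.2kb reporter, 15-concentration compound series were incubated 24 h alongside PK11195 at 0.75 uM final, with luminescence quantified afterwards.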

[6] = qHTS assay to identify small molecule antagonists of the estrogen related receptor signaling pathway with the pleiotropic PPARgamma coactivator (PGC) from Tox21 10K library - cell viability counter screen (AID 1224840; active means well fitted cell-killing curve with a large enough effect in the repeat runs, not every such curve was filed as active; further: on the % scale 0 is the no-effect control and ±100 the full control effect; nearly all actives have a fitted effect of over 40% in size)
Procedure, shortened: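 Following seeding of 2,000 PGC/ERR cells/well and 6 hours' incubation, test compounds were delivered in DMSO. The plates then sat 17.5 hours at 37 C before a fluorogenic live-cell protease reagent (CellTiter-Fluor) was read after 30 min.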

[7] = target: Thyrotropin receptor (Homo sapiens) (UniProt P16473); assay: qHTS assay to identify small molecule agonists of the thyroid stimulating hormone receptor (TSHR) signaling pathway (AID 1224843; calls by dose curve; further: on the % scale 0 is the no-effect control and ±100 the full control effect; nearly all actives have a fitted effect of over 45% in size)
Procedure, shortened: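 TSHR-expressing HEK293 cells (800 per well) were exposed to compounds for 30 min at room temperature. cAMP was then detected by HTRF competition with cAMP-d2 and anti-cAMP cryptate, read after 1 h at room temperature. Fifteen concentrations, triplicate.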

[8] = qHTS assay to identify small molecule agonists of the hypoxia (HIF-1) signaling pathway - cell viability counter screen (AID 1224844; calls by dose curve; further: on the % scale 0 is the no-effect control and ±100 the full control effect; nearly all actives have a fitted effect of over 50% in size)
Procedure, shortened: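 Cells (HRE-bla ME-180, 2,000 per well) sat 5 hrs at 37C, got compound for 17 hrs, were read for CCF4-AM FRET, and were finally lysed with CellTiter-Glo for a 30 min room-temperature luminescence read.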

[9] = qHTS assay to identify small molecule agonists of H2AX (AID 1224845; active means well fitted activation curve with a large enough effect in the signal ratio in the repeat runs, not every such curve was filed as active; the % refers to the signal ratio; further: on the % scale 0 is the no-effect control and ±100 the full control effect)
Procedure, shortened: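 Wild-type CHO-K1 cells plated overnight, then exposed 3 hr at 37C to compounds at 15 concentrations (0.76% DMSO). Lysed, then HTRF anti-pH2AX(S139)-cryptate/anti-H2AX-d2 detection after 24 hr at room temperature; emissions 665 and 620 nm.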

[10] = qHTS assay to identify small molecule agonists of the hypoxia (HIF-1) signaling pathway (AID 1224846; active means well fitted activation curve with a large enough effect in the signal ratio in the repeat runs, not every such curve was filed as active; the % refers to the signal ratio; further: on the % scale 0 is the no-effect control and ±100 the full control effect)
Procedure, shortened: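 A low-serum medium (0.5% dialyzed FBS) holding 2,000 HRE-bla ME-180 cells per well is preincubated for 5 hrs, dosed with compounds by pintool, and kept a further 17 hrs at 37C, 5% CO2 before CCF4-AM FRET detection of beta-lactamase.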

[11] = qHTS assay to identify small molecule agonists of H2AX - cell viability counter screen (AID 1224847; calls by dose curve; further: nearly all actives have a fitted effect of over 30% in size; further: potency means the concentration at half of the fitted maximal effect)
Procedure, shortened: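 After overnight plating of 1000 CHO-K1 cells per well, a 15-concentration compound series was applied for 3 hr at 37C. Luminescence from CellTiter-Glo, read following 30 min at room temperature, reflected cell viability.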

[12] = qHTS RealTime-Glo MT Cell Viability Assay in HepG2 cells - 24 hour (AID 1224867); further: on the % scale 0 is the no-effect control and ±100 the full control effect; nearly all actives have a fitted effect of over 50% in size
Procedure, shortened: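 HepG2 suspension premixed with RealTime-Glo reagents is plated at 600 cells per well and left 5 h at 37 C/5% CO2. Compounds in DMSO then go in, and bioluminescence reflecting viable cell number is recorded over 40 h.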

[13] = qHTS RealTime-Glo MT Cell Viability Assay in HEK293 cells - 32 hour (AID 1224868); further: nearly all actives have a fitted effect of over 50% in size; further: potency means the concentration at half of the fitted maximal effect
Procedure, shortened: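 Reads taken at 0, 8, 16, 24, 32 and 40 h from the same wells. HEK293 cells (600/well) carried RealTime-Glo reagents from seeding, with compound added after a 5 h settle at 37 C.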

[14] = A CellTox Green Cytotoxicity Assay to monitor cytotoxicity in HEK293 cells - 0 hour (AID 1224869); further: on the % scale 0 is the no-effect control and ±100 the full control effect; nearly all actives have a fitted effect of over 50% in size
Procedure, shortened: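 Fluorescence intensity, read at 0, 8, 16, 24, 32 and 40 h of compound treatment, reflected dye binding to DNA of dead HEK293 cells; compounds (23 nL, DMSO) were added 5 h after plating cells with reagent.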

[15] = qHTS RealTime-Glo MT Cell Viability Assay in HepG2 cells - 40 hour (AID 1224870)
Procedure, shortened: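 HepG2 cells mixed with RealTime-Glo MT reagents (NanoLuc plus cell-permeant prosubstrate) were seeded at 600 cells/well, incubated 5 h at 37 C/5% CO2, then pinned with compounds in DMSO; nonlytic luminescence tracked viability during 40 h treatment.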

[16] = qHTS assay to identify small molecule agonists of the estrogen related receptor signaling pathway with the pleiotropic PPARgamma coactivator (PGC) from Tox21 10K library (AID 1224842); further: on the % scale 0 is the no-effect control and ±100 the full control effect; nearly all actives have a fitted effect of over 15% in size
Procedure, shortened: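 PGC/ERR reporter cells (NTP line) were seeded 2,000 per well, rested 6 h at 37 C/5% CO2, then pin-dosed with compounds in DMSO for 18 h at 37 C; luciferase read by One-Glo luminescence after 30 min at room temperature.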

[17] = qHTS assay to identify small molecule agonists of the estrogen related receptor (ERR) signaling pathway from Tox21 library (AID 1224849; calls by dose curve; further: on the % scale 0 is the no-effect control and ±100 the full control effect; nearly all actives have a fitted effect of over 15% in size); conditions: ERR reporter cell line, ONE-Glo luciferase, 18 h; at 92.4 µM (top of the series) unless noted
Procedure, shortened: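 Screening used an NTP-provided ERR luciferase cell line. Compounds in DMSO were added 6 h after seeding and left 18 h at 37 C before a 30 min ONE-Glo step and luminescence reading.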

[18] = qHTS assay to identify small molecule antagonists of the estrogen related receptor (ERR) signaling pathway from Tox21 library (AID 1224848)
Procedure, shortened: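 Cells: ERR line, 2,000/well; 6 h preincubation 37 C/5% CO2. Cpd in DMSO via pin tool; 18 h, 37 C. ONE-Glo, 30 min RT, luminescence.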

Chain of Luciferin 4-monooxygenase (Photinus pyralis) (P08659 whole entry, looked up): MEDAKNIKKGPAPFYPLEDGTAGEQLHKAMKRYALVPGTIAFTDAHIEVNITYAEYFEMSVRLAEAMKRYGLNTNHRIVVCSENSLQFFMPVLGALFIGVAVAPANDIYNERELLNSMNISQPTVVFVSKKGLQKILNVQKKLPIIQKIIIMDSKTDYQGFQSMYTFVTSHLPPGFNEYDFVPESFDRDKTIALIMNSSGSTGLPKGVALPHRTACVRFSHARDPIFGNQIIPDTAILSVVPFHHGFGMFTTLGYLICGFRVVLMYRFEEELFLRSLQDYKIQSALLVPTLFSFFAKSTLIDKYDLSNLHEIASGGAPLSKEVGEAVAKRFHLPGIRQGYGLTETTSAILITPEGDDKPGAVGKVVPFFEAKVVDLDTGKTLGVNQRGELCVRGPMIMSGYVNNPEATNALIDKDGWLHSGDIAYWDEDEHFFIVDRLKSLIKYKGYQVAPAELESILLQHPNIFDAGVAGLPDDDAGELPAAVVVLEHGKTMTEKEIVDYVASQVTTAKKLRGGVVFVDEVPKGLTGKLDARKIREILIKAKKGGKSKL
Chain of Nuclear receptor subfamily 1 group I member 3 (Homo sapiens) (Q14994 whole entry, looked up): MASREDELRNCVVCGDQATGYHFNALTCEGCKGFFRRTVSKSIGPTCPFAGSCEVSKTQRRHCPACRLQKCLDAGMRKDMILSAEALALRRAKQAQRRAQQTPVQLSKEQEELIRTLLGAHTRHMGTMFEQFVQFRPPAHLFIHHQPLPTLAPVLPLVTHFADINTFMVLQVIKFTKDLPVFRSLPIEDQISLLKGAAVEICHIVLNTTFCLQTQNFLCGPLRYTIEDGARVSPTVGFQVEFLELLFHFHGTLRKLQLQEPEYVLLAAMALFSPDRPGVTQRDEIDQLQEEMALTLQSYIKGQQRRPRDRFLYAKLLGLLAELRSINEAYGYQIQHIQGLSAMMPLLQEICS
Chain of Thyrotropin receptor (Homo sapiens) (P16473 whole entry, looked up): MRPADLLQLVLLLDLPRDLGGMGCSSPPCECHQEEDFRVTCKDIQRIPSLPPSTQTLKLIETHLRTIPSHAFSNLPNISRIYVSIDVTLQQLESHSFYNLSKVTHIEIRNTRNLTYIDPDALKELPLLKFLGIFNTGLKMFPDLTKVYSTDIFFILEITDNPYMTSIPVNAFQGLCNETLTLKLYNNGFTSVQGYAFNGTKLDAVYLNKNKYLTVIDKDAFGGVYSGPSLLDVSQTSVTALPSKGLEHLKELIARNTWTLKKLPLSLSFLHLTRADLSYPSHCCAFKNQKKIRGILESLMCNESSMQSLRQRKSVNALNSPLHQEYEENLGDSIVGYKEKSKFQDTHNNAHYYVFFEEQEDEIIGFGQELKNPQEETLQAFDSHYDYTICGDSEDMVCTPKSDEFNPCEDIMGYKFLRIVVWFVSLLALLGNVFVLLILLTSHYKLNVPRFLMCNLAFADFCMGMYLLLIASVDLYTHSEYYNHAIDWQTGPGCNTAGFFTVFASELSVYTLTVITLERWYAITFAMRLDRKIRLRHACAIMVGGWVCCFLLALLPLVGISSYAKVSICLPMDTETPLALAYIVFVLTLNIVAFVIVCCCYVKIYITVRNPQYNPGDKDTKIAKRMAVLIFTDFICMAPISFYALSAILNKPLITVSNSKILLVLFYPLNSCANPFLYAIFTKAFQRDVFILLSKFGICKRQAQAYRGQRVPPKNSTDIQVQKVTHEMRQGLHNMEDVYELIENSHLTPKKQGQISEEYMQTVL

Fc1c(F)c(F)c(Br)c(F)c1F
inactive: Potency [1] | Potency [2] | Potency [3] | Potency [4] | Potency [5] | Potency [6] | Potency [7] | Potency [8] | Potency [9] | outcome [10] | Potency [11] | Potency [12] | Potency [13] | Potency [14] | Potency [15]

CC(=O)Oc1ccc2c(c1)CC[C@@H]1[C@@H]2CC[C@]2(C)[C@@H](O)CC[C@@H]12
inactive: Potency [2] | Potency [3] | Potency [4] | Potency [6] | Potency [16] | Potency [7] | Potency [8] | outcome [10] | Potency [11] | activity change, positive = activation [17] -29.3% [at 42.5 µM] | Potency [12] | Potency [14] | Potency [15]
active: Potency [5] 9.44 µM | Potency [13] 9.52 µM

Cc1nccn1-c1ccc(Sc2cccc(C3(C(N)=O)CCOCC3)c2)cc1
active: Potency [5] 9.69 µM | Potency [18] 1.37 µM | Potency [13] 1.38 µM
inactive: Potency [4] | Potency [6] | Potency [16] | Potency [7] | Potency [8] | outcome [10] | activity change, positive = activation [17] -58% | Potency [15]

CCOC(=O)CC(=O)C(=O)OCC
active: Potency [18] 27.3 µM | Potency [13] 49 µM
inactive: Potency [1] | Potency [5] | Potency [6] | Potency [16] | Potency [7] | Potency [9] | outcome [10] | activity change, positive = activation [17] -57.1% | Potency [12] | Potency [14] | Potency [15]

CCCOC(=O)c1ccc(C(=O)OCCC)nc1
inactive: Potency [3] | Potency [5] | Potency [6] | Potency [7] | Potency [8] | outcome [10] | Potency [11] | Potency [12] | Potency [13] | Potency [15]

COCCOC(=O)C1=C(C)NC(C)=C(C(=O)OC/C=C/c2ccccc2)C1c1cccc([N+](=O)[O-])c1 (stereo unspecified)
active: Potency [18] 7.5 µM
inactive: Potency [1] | Potency [2] | Potency [4] | Potency [16] | Potency [8] | Potency [9] | activity change, positive = activation [17] -61.8% [at 42.5 µM] | Potency [15]

CC1C2CC(CC2C2CCCC(O)C2)C1(C)C (stereo unspecified)
active: Potency [11] 89.8 µM
inactive: Potency [1] | Potency [2] | Potency [3] | Potency [12] | Potency [13] | Potency [14] | Potency [15]
